For 10 sequences, binding signal results are on record in publication PMC8384837, “Expanding the binding specificity for RNA recognition by a PUF domain”.

Numbering of substitutions follows the chain as printed.

Holding throughout (assay): yeast three-hybrid, YBZ-1, SC-Leu-His + 0.5 mM 3-AT, 4 days
Conditions in all cases: tags: N-Gal4 AD-HA kept; label: inside an RPR1-promoter hybrid RNA with tandem MS2 sites; ssRNA

One test has as its target T1, PUM1 PUF domain R6-VWT (Homo sapiens, UniProt Q14671 828-1176, N1043V;Y1044W;Q1047T).
T1 sequence: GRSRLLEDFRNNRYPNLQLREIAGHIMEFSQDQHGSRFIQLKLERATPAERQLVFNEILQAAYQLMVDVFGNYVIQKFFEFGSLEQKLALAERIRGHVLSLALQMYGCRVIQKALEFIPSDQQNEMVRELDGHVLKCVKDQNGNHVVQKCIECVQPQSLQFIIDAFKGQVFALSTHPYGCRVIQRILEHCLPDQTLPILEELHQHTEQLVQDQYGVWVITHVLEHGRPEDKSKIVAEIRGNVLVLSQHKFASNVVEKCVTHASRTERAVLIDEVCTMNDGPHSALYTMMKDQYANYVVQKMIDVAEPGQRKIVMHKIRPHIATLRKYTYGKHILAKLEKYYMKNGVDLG
Put shortly:
(§1)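 The interaction score is the log change in how often each variant appears, from input to selection. Frequencies came from PCR-amplified, Illumina-sequenced repeat regions of Pumilio-1 PUF domain libraries grown in strain YBZ-1 (LexA–MS2 coat fusion, HIS3 reporter) alongside matching RNA elements. Input plates were SC-Leu and selection plates were SC-Leu-His + 0.5 mM 3-AT, each for four days, and the log2 calculation used a pseudocount of 1 where a variant was absent.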

The target of another test is T2, PUM1 PUF domain R6-IFT (Homo sapiens, UniProt Q14671 828-1176, N1043I;Y1044F;Q1047T).
T2 sequence: T1 sequence with V216I, W217F
Put shortly: as §1

The target of a further test is T3, PUM1 PUF domain R6-EWL (Homo sapiens, UniProt Q14671 828-1176, N1043E;Y1044W;Q1047L).
T3 sequence: T1 sequence with V216E, T220L
Put shortly: as §1

The next test addresses PUM1 PUF domain R1-RLQ (Homo sapiens, UniProt Q14671 828-1176, S863R;R864L). Put shortly: as §1
The next test concerns the target PUM1 PUF domain R2-LFI (Homo sapiens, UniProt Q14671 828-1176, N899L;Y900F;Q903I). Put shortly: as §1
The next test concerns the target PUM1 PUF domain R5-RRG (Homo sapiens, UniProt Q14671 828-1176, C1007R;Q1011G). The procedure, abridged: as §1
Another test has as its target PUM1 PUF domain R5-SHL (Homo sapiens, UniProt Q14671 828-1176, C1007S;R1008H;Q1011L). Put shortly:
as §1

The next test concerns the target PUM1 PUF domain R3-YYG (Homo sapiens, UniProt Q14671 828-1176, C935Y;R936Y;Q939G). Put shortly:
as §1

The target in another test is PUM1 PUF domain R5-RKP (Homo sapiens, UniProt Q14671 828-1176, C1007R;R1008K;Q1011P). The procedure, abridged: as §1
The target of a further test is PUM1 PUF domain R5-RCK (Homo sapiens, UniProt Q14671 828-1176, C1007R;R1008C;Q1011K). Put shortly: as §1

For the sequence “GGCUAGAACUAGUGGAUCCCCCGGCGCCCGGCGGCUCGAGCCCGGGUAAGUGAAAAUAGUCUGCAUGCCGCCGGGCGCCAUGCCUGCAGGUCGACUCUAGAAAACAUG”, the binding signal with PUM1 PUF domain R6-VWT was 6.13 log2 enrichment (interaction score); with PUM1 PUF domain R6-IFT it was 4.79 log2 enrichment (interaction score); with PUM1 PUF domain R6-EWL, 7.27 log2 enrichment (interaction score). On to “GGCUAGAACUAGUGGAUCCCCCGGCGCCCGGCGGCUCGAGCCCGGGUAAGUGUAAAUUGUCUGCAUGCCGCCGGGCGCCAUGCCUGCAGGUCGACUCUAGAAAACAUG”, for which, in the test with PUM1 PUF domain R1-RLQ, the binding signal was 4.94 log2 enrichment (interaction score). As for “GGCUAGAACUAGUGGAUCCCCCGGCGCCCGGCGGCUCGAGCCCGGGUAAGUGUAAAAAGUCUGCAUGCCGCCGGGCGCCAUGCCUGCAGGUCGACUCUAGAAAACAUG”, in the test with PUM1 PUF domain R2-LFI, the binding signal was 4.64 log2 enrichment (interaction score). With “GGCUAGAACUAGUGGAUCCCCCGGCGCCCGGCGGCUCGAGCCCGGGUAAGUGUUAAUAGUCUGCAUGCCGCCGGGCGCCAUGCCUGCAGGUCGACUCUAGAAAACAUG”, the binding signal was 4.55 log2 enrichment (interaction score) in the test with PUM1 PUF domain R5-RRG and 2.85 log2 enrichment (interaction score) with PUM1 PUF domain R5-SHL. “GGCUAGAACUAGUGGAUCCCCCGGCGCCCGGCGGCUCGAGCCCGGGUAAGUGUAAGUAGUCUGCAUGCCGCCGGGCGCCAUGCCUGCAGGUCGACUCUAGAAAACAUG”: the binding signal with PUM1 PUF domain R3-YYG is 6.37 log2 enrichment (interaction score). For the sequence “GGCUAGAACUAGUGGAUCCCCCGGCGCCCGGCGGCUCGAGCCCGGGUAAGUGUGAAUAGUCUGCAUGCCGCCGGGCGCCAUGCCUGCAGGUCGACUCUAGAAAACAUG”, in the test with PUM1 PUF domain R5-RRG, the binding signal was 1.66 log2 enrichment (interaction score).

As for “GGCUAGAACUAGUGGAUCCCCCGGCGCCCGGCGGCUCGAGCCCGGGUAAGUGUAAAUAGUCUGCAUGCCGCCGGGCGCCAUGCCUGCAGGUCGACUCUAGAAAACAUG”, the binding signal with PUM1 PUF domain R5-RRG was 2.29 log2 enrichment (interaction score); with PUM1 PUF domain R6-VWT, 1.67 log2 enrichment (interaction score); with PUM1 PUF domain R5-SHL it was 2.34 log2 enrichment (interaction score); in the test with PUM1 PUF domain R3-YYG it was 4.58 log2 enrichment (interaction score). Consider “GGCUAGAACUAGUGGAUCCCCCGGCGCCCGGCGGCUCGAGCCCGGGUAAGUGUAAAUGGUCUGCAUGCCGCCGGGCGCCAUGCCUGCAGGUCGACUCUAGAAAACAUG”, for which, in the test with PUM1 PUF domain R1-RLQ, the binding signal is 2.26 log2 enrichment (interaction score). Same read-out and setting: the figure for “GGCUAGAACUAGUGGAUCCCCCGGCGCCCGGCGGCUCGAGCCCGGGUAAGUGUAAAUCGUCUGCAUGCCGCCGGGCGCCAUGCCUGCAGGUCGACUCUAGAAAACAUG” is 5.58 log2 enrichment (interaction score). With “GGCUAGAACUAGUGGAUCCCCCGGCGCCCGGCGGCUCGAGCCCGGGUAAGUGUCAAUAGUCUGCAUGCCGCCGGGCGCCAUGCCUGCAGGUCGACUCUAGAAAACAUG”, the binding signal with PUM1 PUF domain R5-RKP is 3.3 log2 enrichment (interaction score); with PUM1 PUF domain R5-RRG it was 4.19 log2 enrichment (interaction score); in the test with PUM1 PUF domain R5-RCK, 4.05 log2 enrichment (interaction score); in the test with PUM1 PUF domain R5-SHL it was 0.12 log2 enrichment (interaction score).
